# In all, about 2,000 compounds went through this assay and about 80 (4%) were called active. The full list was thinned out, with actives kept by preference. Unmarked numbers belong to inactive results.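 Rule for the calls: active = aptamer displacement above 40%, near three times the noise of non-fluorescent compounds, on plates passing quality checks; inactive = the rest.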
# Target: Beta-adrenergic receptor kinase 1 (Homo sapiens) (UniProt P25098)
# Experiment: RNA aptamer-GRK2 binding blockers – biochemical, cherry pick 1, bead flow cytometry, confirmation (AID 504451);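 note: negative values mostly reflect intrinsic compound fluorescence rather than true enhancement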
# Settings: bead-bound GRK2, FAM-aptamer displacement, at 10 µM, active compounds read high
# Beta-adrenergic receptor kinase 1 (Homo sapiens), sequence (P25098 whole entry, looked up): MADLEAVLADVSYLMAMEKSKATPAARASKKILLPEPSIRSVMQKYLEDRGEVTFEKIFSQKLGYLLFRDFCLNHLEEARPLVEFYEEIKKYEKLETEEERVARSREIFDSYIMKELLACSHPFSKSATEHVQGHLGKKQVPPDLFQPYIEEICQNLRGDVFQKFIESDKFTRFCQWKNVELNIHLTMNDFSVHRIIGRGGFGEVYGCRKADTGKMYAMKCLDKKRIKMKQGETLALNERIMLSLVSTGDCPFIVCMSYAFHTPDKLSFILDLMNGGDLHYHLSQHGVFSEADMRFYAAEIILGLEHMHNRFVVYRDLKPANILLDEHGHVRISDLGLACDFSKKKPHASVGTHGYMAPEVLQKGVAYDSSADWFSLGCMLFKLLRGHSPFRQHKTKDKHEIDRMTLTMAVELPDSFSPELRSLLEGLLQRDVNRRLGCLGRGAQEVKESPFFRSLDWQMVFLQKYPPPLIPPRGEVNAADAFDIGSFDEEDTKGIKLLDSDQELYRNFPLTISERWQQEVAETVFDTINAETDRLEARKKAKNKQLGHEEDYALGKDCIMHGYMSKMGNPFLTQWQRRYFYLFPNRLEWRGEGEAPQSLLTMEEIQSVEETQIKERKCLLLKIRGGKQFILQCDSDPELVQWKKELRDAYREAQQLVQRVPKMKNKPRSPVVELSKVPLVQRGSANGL
row,Structure (SMILES),aptamer displacement
1,O=C1NC(=O)N(Cc2ccco2)C(=O)/C1=C\c1cccn1CCOc1ccccc1,0.73%
2,Cc1c(C(=O)O)cccc1-n1c(C)cc(/C=C2\C(=O)NC(=O)N(c3ccc4c(c3)OCO4)C2=O)c1C,37.1%
3,COc1ccc(N2C(=O)/C(=C/c3ccco3)C(=O)NC2=S)cc1,86.6% (active)

# From PubChem BioAssay AID504451 (NMMLSC, 2011)
